Laboratory results: ChEMBL document CHEMBL1157539, “Thousands of chemical starting points for antimalarial lead identification” (Nature, 2010)

Test system: Plasmodium falciparum
Experiment: GSK_TCMDC: Inhibition of Plasmodium falciparum Dd2 in whole red blood cells, using parasite LDH activity as an index of growth. Test compounds present at 2uM
Assay type: functional

Row | Structure (SMILES) | Inhibition
1 | CN(C)CCNCc1nc(-c2ccc3c(Nc4ccc(Oc5ccccc5)cc4)ccnc3c2)cs1 | 100%
2 | CC(=O)CC(=O)N1CCN(c2ccccc2)CC1 | 0%
3 | CCOC(=O)c1ccc(NC(=O)N(Cc2ccc(-c3ccc(CN4CCNCC4)cc3)cc2)Cc2cccnc2)cc1.O=C(O)C(F)(F)F | 34%
4 | Cc1noc(C)c1-c1cccc(CNCc2ccc(-c3ccc(-c4nc5cc(F)ccc5[nH]4)s3)cc2)c1.O=C(O)C(F)(F)F | 93%
5 | O=C(/C=C/c1ccc(Cl)c(Cl)c1)NCCCCCN1CCCN(C(=O)Nc2cc(Cl)nc(Cl)c2)CC1 | 3%
6 | CCCCNC(=O)c1[nH]c2c(NC(=O)COc3ccccc3)cccc2c1-c1cccc(NC(=O)C(N)CO)c1 (stereo unspecified) | 0%
7 | O=C(Nc1ccc(-c2cccc(-c3nc4ccccc4[nH]3)c2)cc1)NC1CC1c1ccccc1 (stereo unspecified) | 6%
8 | Clc1cc(Nc2ccnc3ccc(Br)cc23)ccc1Oc1ccc2ccccc2c1Cl | 93%
9 | O=C(Nc1ccc2c(c1)CCC2)N[C@H]1CCN(Cc2ccc(OCCCN3CCCCC3)cc2)C1 | 0%
10 | Cc1cccc2nc(-c3ccc(-c4cccc(CN5CCC(N)C5)c4)s3)[nH]c12.O=C(O)C(F)(F)F (stereo unspecified) | 78%
11 | CC(C)C[C@H](Nc1ccnc(NCC2CCCCC2)n1)C(=O)NCCOc1ccccc1.O=C(O)C(F)(F)F | 73%
12 | Cc1cccc2nc(-c3ccc(-c4cccc(NC(=O)c5cnccc5C(F)(F)F)c4)cc3)[nH]c12 | 13%
13 | Cl.O=c1cc(NCCCNCc2cc3c(Cl)cccc3s2)[nH]c2ccccc12 | 57%
14 | O=CO.c1ccc(-c2ccc(CNCCCNc3nc4ccccc4[nH]3)cc2)cc1 | 0%
15 | Cl.c1ccc2c(Nc3ccc(Cc4ccc(Nc5c6ccccc6nc6ccccc56)cc4)cc3)c3ccccc3nc2c1 | 100%
16 | COc1ccc2ncc(F)c(CCN3CC[C@@H](CNCc4cc(C)c5c(c4)OCCO5)C3)c2n1.Cl | 44%
17 | O=C(NCC1CCN(Cc2cccc(C(F)(F)F)c2)C1)c1cc(-c2cccc(Cl)c2)cs1.O=C(O)C(F)(F)F (stereo unspecified) | 14%
18 | CCCCNc1ccc(C(=O)NC2CCN(C[C@H](O)c3ccnc4ccc(OC)cc34)CC2)cc1 | 64%

Row | Structure (SMILES) | Inhibition
19 | NC1CCN(Cc2cccc(-c3ccc(-c4nc5ccccc5[nH]4)cc3)c2)C1.O=C(O)C(F)(F)F (stereo unspecified) | 58%
20 | Cl.O=c1cc(NCCCNCc2sc(Br)nc2Br)[nH]c2ccccc12 | 44%
21 | O=[N+]([O-])c1ccc(Nc2nc(N/N=C/c3cc(Cl)cc(Cl)c3O)nc(Nc3ccccc3)n2)cc1 | 72%
22 | C[C@H](NC(=O)c1c(CN2CCC(NC(=O)CC(C)(C)C)CC2)c(-c2cccs2)nc2ccccc12)C1CCCCC1 | 70%
23 | CCOc1cc(Cc2cnc(N)nc2N)cc(OC)c1OC | 0%
24 | CN1CCC(C(=O)Nc2ccc(-c3ccc(-c4nc5ccccc5[nH]4)cc3)cc2)CC1 | 94%
25 | CCOC(=O)c1ccc(NC(=O)Nc2cccc(-c3ccc(-c4nc5cccc(C)c5[nH]4)s3)c2)cc1 | 99%
26 | COc1ccc(-c2ccc(NC(=O)c3ccc(C#N)cc3)cc2)cc1CN(C)CCN(C)C.O=C(O)C(F)(F)F | 58%
27 | Cc1cccc2nc(-c3ccc(-c4ccc(CN5CCCCC5CO)cc4)cc3)[nH]c12.O=C(O)C(F)(F)F (stereo unspecified) | 76%
28 | Cc1cc(N[C@@H](Cc2ccccc2)C(=O)NCCOc2ccccc2)nc(NCCc2cccs2)n1.O=C(O)C(F)(F)F | 32%
29 | Cc1ccc(C)c(C2CCN(CCCCNC(=O)c3ccc(NC(=O)c4ccc(Cl)cc4)cc3)CC2)c1 | 13%
30 | CCCc1cc(Cc2cnc(N)nc2N)cc2c1OC(C)C2C.Cl (stereo unspecified) | 0%
31 | COc1cc(C=NN=c2cc(C)[nH]c3ccccc23)cc(OC)c1OC | 95%
32 | O=C(O)c1cccc2c(-c3ccncc3)cccc12 | 1%
33 | O=C(N1CCN(c2ccnc3cc4c(cc23)N(Cc2ccccc2)CC4)CC1)C(F)(F)F | 100%
34 | Fc1ccc2[nH]c(-c3ccc(-c4cccc(CN5CCN(c6ccncc6)CC5)c4)cc3)nc2c1.O=C(O)C(F)(F)F | 100%
35 | Cc1cc(CN2CC[C@H](NC(=O)c3ccc(Cl)c(Cl)c3)C2)ccc1OCCN1CCNCC1.O=C(O)C(F)(F)F | 1%
36 | O=S(=O)(Nc1ccc(CCN2CCC(N3CCCCC3)CC2)cc1)c1cccc2cccnc12 | 45%
